Several values for one entry are separate records, joined by “and”; a condition that tells them apart may be missing. Equal values may be shown once. About 2,000 (36%) of roughly 5,500 compounds were called active. Inconclusive results (about 18%) are left out. Cut-off read from the data, not from the text of the source: active = normalized growth mostly below about 0.91 (no sharp cut-off); inconclusive = no clear call, values can overlap the other calls; inactive = mostly above about 0.92. This is one part of the list.
Test: chemical genetic growth profiling, strain panel (AID 1159580);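 note: tested at 20 µM; growth read once vehicle control cultures reached saturation at 30 °C; 1 = growth at the plate median or of vehicle wells; lower values mean less growth of the strain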
Settings: growth OD

Measured: normalized growth

CC1OC1P(=O)(O)O (stereo unspecified)
inactive: S. cerevisiae deletion strains, locus YKL009W, strain mrt4, active compounds read low 0.991 | S. cerevisiae deletion strains, locus YKL068W, active compounds read low 0.988 | S. cerevisiae deletion strains, locus YKL085W, strain MDH1 (second series), active compounds read low 0.978 | S. cerevisiae deletion strains, locus YKL085W, strain MDH1, active compounds read low 0.978 | S. cerevisiae deletion strains, locus YKL160W, strain elf1, active compounds read low 0.971 | S. cerevisiae deletion strains, locus YKL190W, strain CNB1, active compounds read low 1 | S. cerevisiae deletion strains, locus YKR001C, strain vps1, active compounds read low 0.992 | S. cerevisiae deletion strains, locus YKR026C, strain gcn3, active compounds read low 1 | S. cerevisiae deletion strains, locus YKR091W, strain srl3, active compounds read low 0.988 | S. cerevisiae deletion strains, locus YLL001W, strain dnm1, active compounds read low 0.982 | S. cerevisiae deletion strains, locus YLL026W, active compounds read low 0.985 | S. cerevisiae deletion strains, locus YLL041C, strain sdh2, active compounds read low 0.999 | S. cerevisiae deletion strains, locus YLR027C, strain aat2, active compounds read low 0.975 | S. cerevisiae deletion strains, locus YLR039C, strain RIC1, active compounds read low 0.991 | S. cerevisiae deletion strains, locus YLR058C, strain SHM2, active compounds read low 0.996 | S. cerevisiae deletion strains, locus YLR102C, strain apc9, active compounds read low 0.99 | S. cerevisiae deletion strains, locus YLR221C, strain rsa3, active compounds read low 0.974 | S. cerevisiae deletion strains, locus YLR258W, strain gsy2, active compounds read low 0.979 | S. cerevisiae deletion strains, locus YLR262C, strain YPT6 (second series), active compounds read low 0.987 | S. cerevisiae deletion strains, locus YLR262C, strain YPT6, active compounds read low 0.956 | S. cerevisiae deletion strains, locus YLR268W, strain sec22, active compounds read low 0.986 | S. cerevisiae deletion strains, locus YLR320W, strain mms22, active compounds read low 0.958 | S. cerevisiae deletion strains, locus YLR330W, strain CHS5, active compounds read low 0.992 | S. cerevisiae deletion strains, locus YLR342W, strain FKS1 (second series), active compounds read low 0.963 | S. cerevisiae deletion strains, locus YLR342W, strain FKS1, active compounds read low 0.983 | S. cerevisiae deletion strains, locus YLR357W, strain rsc2, active compounds read low 0.954 | S. cerevisiae deletion strains, locus YLR370C, strain arc18, active compounds read low 0.999 | S. cerevisiae deletion strains, locus YLR371W, strain rom2, active compounds read low 0.977 | S. cerevisiae deletion strains, locus YLR384C, strain iki3, active compounds read low 0.995 | S. cerevisiae deletion strains, locus YLR418C, strain cdc73, active compounds read low 0.963 | S. cerevisiae deletion strains, locus YML016C, strain PPZ1, active compounds read low 0.99 | S. cerevisiae deletion strains, locus YML032C, strain rad52, active compounds read low 0.997 | S. cerevisiae deletion strains, locus YML120C, strain ndi1, active compounds read low 0.998 | S. cerevisiae deletion strains, locus YML124C, strain tub3, active compounds read low 0.992 | S. cerevisiae deletion strains, locus YMR058W, strain fet3, active compounds read low 0.998 | S. cerevisiae deletion strains, locus YMR078C, strain ctf18, active compounds read low 0.982 | S. cerevisiae deletion strains, locus YMR125W, strain sto1, active compounds read low 1.01 | S. cerevisiae deletion strains, locus YMR129W, active compounds read low 1.01 | S. cerevisiae deletion strains, locus YMR205C, strain PFK2, active compounds read low 0.962 | S. cerevisiae deletion strains, locus YMR223W, strain ubp8, active compounds read low 0.971 | S. cerevisiae deletion strains, locus YMR231W, strain pep5, active compounds read low 0.991 | S. cerevisiae deletion strains, locus YMR263W, strain SAP30, active compounds read low 1.01 and 1 | S. cerevisiae deletion strains, locus YMR307W, strain GAS1, active compounds read low 0.94 | S. cerevisiae deletion strains, locus YNL067W, strain RPL9B, active compounds read low 1.03 | S. cerevisiae deletion strains, locus YNL071W, strain lat1, active compounds read low 1 | S. cerevisiae deletion strains, locus YNL128W, strain TEP1, active compounds read low 0.986 | S. cerevisiae deletion strains, locus YNL153C, strain GIM3, active compounds read low 1.15 | S. cerevisiae deletion strains, locus YNL175C, strain NOP13, active compounds read low 0.984 | S. cerevisiae deletion strains, locus YNL197C, strain WHI3, active compounds read low 0.988 | S. cerevisiae deletion strains, locus YNL209W, strain ssb2, active compounds read low 0.981 | S. cerevisiae deletion strains, locus YNL224C, strain SQS1, active compounds read low 0.983 | S. cerevisiae deletion strains, locus YNL233W, strain BNI4, active compounds read low 1 | S. cerevisiae deletion strains, locus YNL248C, strain rpa49, active compounds read low 1.03 | S. cerevisiae deletion strains, locus YNL250W, strain rad50, active compounds read low 0.952 | S. cerevisiae deletion strains, locus YNL271C, strain bni1, active compounds read low 0.993 | S. cerevisiae deletion strains, locus YNL298W, strain CLA4, active compounds read low 0.994 | S. cerevisiae deletion strains, locus YNL307C, strain MCK1, active compounds read low 0.98 | S. cerevisiae deletion strains, locus YNL322C, strain KRE1 (second series), active compounds read low 0.967 | S. cerevisiae deletion strains, locus YNL322C, strain KRE1, active compounds read low 0.996 and 0.98 | S. cerevisiae deletion strains, locus YNR049C, strain mso1, active compounds read low 1 | S. cerevisiae deletion strains, locus YNR052C, strain pop2, active compounds read low 0.978 | S. cerevisiae deletion strains, locus YOL006C, strain TOP1, active compounds read low 1.02 | S. cerevisiae deletion strains, locus YOL012C, strain htz1 1.02 | S. cerevisiae deletion strains, locus YOL147C, strain pex11, active compounds read low 0.98 | S. cerevisiae deletion strains, locus YOR001W, strain rrp6, active compounds read low 0.971 | S. cerevisiae deletion strains, locus YOR061W, strain CKA2, active compounds read low 0.987 | S. cerevisiae deletion strains, locus YOR069W, strain VPS5, active compounds read low 0.992 | S. cerevisiae deletion strains, locus YOR070C, strain gyp1, active compounds read low 0.981 | S. cerevisiae deletion strains, locus YOR080W, strain dia2, active compounds read low 1 | S. cerevisiae deletion strains, locus YOR083W, strain WHI5 (second series), active compounds read low 0.997 | S. cerevisiae deletion strains, locus YOR083W, strain WHI5, active compounds read low 0.95 | S. cerevisiae deletion strains, locus YOR106W, strain vam3, active compounds read low 0.986 | S. cerevisiae deletion strains, locus YOR136W, strain idh2, active compounds read low 0.994 | S. cerevisiae deletion strains, locus YOR144C, strain elg1, active compounds read low 0.989 | S. cerevisiae deletion strains, locus YOR184W, strain ser1, active compounds read low 0.972 | S. cerevisiae deletion strains, locus YOR265W, strain rbl2, active compounds read low 0.977 | S. cerevisiae deletion strains, locus YOR270C, strain vph1, active compounds read low 1.07 | S. cerevisiae deletion strains, locus YOR290C, strain snf2, active compounds read low 0.992 | S. cerevisiae deletion strains, locus YOR316C, strain cot1, active compounds read low 0.993 | S. cerevisiae deletion strains, locus YPL051W, strain arl3, active compounds read low 0.977 | S. cerevisiae deletion strains, locus YPL055C, strain LGE1, active compounds read low 1.06 | S. cerevisiae deletion strains, locus YPL078C, strain atp4, active compounds read low 0.993 | S. cerevisiae deletion strains, locus YPL106C, strain sse1, active compounds read low 0.959 | S. cerevisiae deletion strains, locus YPL240C, strain hsp82, active compounds read low 0.997 | S. cerevisiae deletion strains, locus YPL241C, strain CIN2, active compounds read low 0.996 | S. cerevisiae deletion strains, locus YPR119W, strain clb2, active compounds read low 0.99 | S. cerevisiae deletion strains, locus YPR141C, strain kar3, active compounds read low 0.985 | S. cerevisiae deletion strains, locus YPR163C, strain tif3, active compounds read low 0.979 | S. cerevisiae deletion strains, locus YPR167C, strain met16, active compounds read low 0.987 | S. cerevisiae deletion strains, strain wtn01, active compounds read low 0.967 | S. cerevisiae strains, strain wild type, active compounds read low 1
